Source: PubChem BioAssay AID1159580 (chemical genetic matrix, 2015)
“And” between values parts separate entries of the source, which are not always exact repeats. Equal entries are not always repeated. Among all 5,500 compounds or so, about 2,000 (36%) were called active. About 18% were inconclusive and are not listed. No stated cut-off is given here; in the data, active means normalized growth mostly below about 0.91 (no sharp cut-off); inconclusive means no clear call, values can overlap the other calls; inactive means mostly above about 0.92. This is one part of the list.

Experiment: chemical genetic growth profiling, strain panel (AID 1159580);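 further: tested at 20 µM; growth read once vehicle control cultures reached saturation at 30 °C; 1 = growth at the plate median or of vehicle wells; lower values mean less growth of the strain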
Conditions: S. cerevisiae deletion strains, growth OD

Measured: normalized growth

COC1=CC(=O)C[C@@H](C)[C@]12Oc1c(Cl)c(OC)cc(OC)c1C2=O
inactive: locus YAL013W, strain DEP1, hits give low values 1.02 | locus YAL021C, strain ccr4, hits give low values 1.01 | locus YAL026C, strain drs2, hits give low values 0.989 | locus YAL030W, strain snc1, hits give low values 0.988 | locus YBL061C, strain skt5, hits give low values 0.972 | locus YBR009C, strain hhf1, hits give low values 0.937 | locus YBR021W, strain FUR4, hits give low values 1 | locus YBR023C, strain chs3, hits give low values 0.978 | locus YBR171W, strain sec66, hits give low values 0.961 | locus YBR229C, strain ROT2, hits give low values 0.954 | locus YBR231C, strain swc5, hits give low values 1 | locus YBR279W, strain paf1, hits give low values 0.987 | locus YCL011C, strain gbp2, hits give low values 0.963 | locus YCL016C, strain dcc1, hits give low values 0.958 | locus YCL029C, strain bik1, hits give low values 0.987 | locus YCL061C, strain MRC1, hits give low values 1 | locus YCL069W, strain vba3, hits give low values 0.979 | locus YCR088W, strain abp1, hits give low values 0.979 | locus YDL005C, strain med2, hits give low values 0.996 | locus YDL035C, strain GPR1, hits give low values 0.95 | locus YDL040C, strain nat1, hits give low values 0.995 | locus YDL074C, strain BRE1, hits give low values 1.02 | locus YDL101C, strain DUN1, hits give low values 1 | locus YDL134C, strain PPH21, hits give low values 0.97 | locus YDL185W, strain tfp1, hits give low values 0.972 | locus YDL192W, strain arf1, hits give low values 0.988 | locus YDR001C, strain nth1, hits give low values 0.982 | locus YDR069C, strain doa4, hits give low values 0.991 | locus YDR101C, strain arx1, hits give low values 0.992 | locus YDR137W, strain rgp1, hits give low values 0.954 | locus YDR150W, strain NUM1, hits give low values 0.996 | locus YDR159W, strain sac3, hits give low values 1.02 | locus YDR162C, strain NBP2, hits give low values 0.932 | locus YDR195W, strain ref2 1.03 | locus YDR297W, strain sur2, hits give low values 1 | locus YDR318W, strain mcm21, hits give low values 0.988 | locus YDR334W, strain swr1, hits give low values 0.993 | locus YDR335W, strain msn5, hits give low values 0.986 | locus YDR388W, hits give low values 1 | locus YDR392W, strain spt3, hits give low values 0.907 | locus YDR502C, strain sam2, hits give low values 0.999 | locus YEL003W, strain gim4, hits give low values 0.986 | locus YEL037C, strain rad23, hits give low values 0.984 | locus YEL061C, strain CIN8 (second series), hits give low values 0.977 | locus YEL061C, strain CIN8, hits give low values 0.996 | locus YER015W, strain faa2, hits give low values 0.971 | locus YER016W, strain bim1, hits give low values 0.971 | locus YER110C, hits give low values 0.989 | locus YER111C, strain swi4, hits give low values 0.979 | locus YER155C, strain BEM2 (second series), hits give low values 1.01 | locus YER155C, strain BEM2, hits give low values 1.01 | locus YER167W, strain BCK2, hits give low values 0.981 | locus YFR010W, strain ubp6, hits give low values 0.987 | locus YGL078C, strain dbp3, hits give low values 0.987 | locus YGL086W, strain mad1, hits give low values 0.994 | locus YGL167C, strain pmr1, hits give low values 0.97 | locus YGL173C, strain kem1, hits give low values 0.984 | locus YGL227W, strain vid30, hits give low values 0.978 | locus YGL240W, strain doc1, hits give low values 1.01 | locus YGL248W, strain PDE1, hits give low values 1.01 | locus YGL253W, strain hxk2, hits give low values 0.994 | locus YGR078C, strain PAC10, hits give low values 1.01 | locus YGR135W, strain pre9, hits give low values 1.01 | locus YGR229C, strain SMI1, hits give low values 0.978 | locus YGR252W, strain gcn5, hits give low values 0.992 | locus YHR013C, strain ard1, hits give low values 0.975 | locus YHR027C, strain rpn1, hits give low values 0.975 | locus YHR030C, strain SLT2, hits give low values 0.988 and 1.01 | locus YHR079C, strain IRE1 (second series), hits give low values 0.995 | locus YHR079C, strain IRE1, hits give low values 1.01 | locus YHR094C, strain hxt1, hits give low values 0.988 | locus YHR129C, strain ARP1, hits give low values 0.996 | locus YHR142W, strain chs7, hits give low values 0.934 | locus YHR200W, strain rpn10, hits give low values 0.983 | locus YIL066C, strain RNR3, hits give low values 0.937 | locus YIL073C, strain SPO22, hits give low values 0.997 | locus YIL125W, strain kgd1, hits give low values 0.986 | locus YIR030C, strain dcg1, hits give low values 1.01 | locus YJL092W, strain hpr5, hits give low values 0.987 | locus YJL095W, strain BCK1 (second series), hits give low values 0.977 | locus YJL095W, strain BCK1, hits give low values 1.06 and 1.01 | locus YJL115W, strain asf1, hits give low values 0.981 | locus YJL129C, strain trk1, hits give low values 0.964 | locus YJL134W, strain LCB3, hits give low values 0.987 | locus YJL154C, strain vps35, hits give low values 0.983 | locus YJL164C, strain tpk1, hits give low values 0.964 | locus YJL166W, strain qcr8, hits give low values 1 | locus YJL168C, strain set2, hits give low values 0.989 | locus YJL187C, strain SWE1 (second series), hits give low values 1.03 | locus YJL187C, strain SWE1, hits give low values 0.983 | locus YJR043C, strain POL32, hits give low values 0.964 | locus YJR066W, strain TOR1, hits give low values 0.969
